Assay outcomes deposited in PubChem BioAssay by National Center for Advancing Translational Sciences (NCATS).
GPT2 inh: Primary qHTS assay for inhibitors of Glutamate pyruvate transaminase 2 (GPT2); Alanine aminotransferase 2 (Homo sapiens), Q8TD30; AID 1671188, 2021; Potency, µM (top dose mostly 57.7 µM), hits mostly inhibitors; 100,000 compounds, 0.25% hits; Recombinant GPT2, coupled pyruvate oxidase/HRP Amplex Red fluorescence; note: nearly all actives have a fitted effect of over 60% in size
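Recombinant GPT2 (10ng/uL) with 250uM a-KG and 2mM L-alanine, 30 min at room temperature, in HEPES pH 7.5 buffer. Pyruvate detected by pyruvate oxidase/HRP/Amplex Red fluorescence after 30 min in the dark; AOA (50uM) as positive control.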
Luciferase inh: Firefly luciferase inhibition profiling of diverse chemical library using quantitative high-throughput screening | Luciferin 4-monooxygenase (Photinus pyralis), P08659 | purified P. pyralis luciferase, luminescence, biochemical | Potency, µM (highest dose often 115 µM), usual class: inhibitors | 76,000 compounds, 2.5% hits; note: nearly all actives have a fitted effect of over 65% in size
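Biochemical qHTS: compound (6-point titration) added to 10uM D-luciferin plus 10uM ATP in Tris acetate pH 7.5 buffer with Mg, Tween-20 and BSA, then purified enzyme at 10nM; light output imaged.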
HEK293 tox: Cytotoxic Profiling in HEK 293 Cell Line of Diverse Libraries Using Quantitative High-Throughput Screening; Potency, µM (titrated, usually from 115 µM), hits mostly inhibitors; HEK 293 viability, ATP luminescence (CellTiter-Glo), 48-72 h; 94,000 compounds, 6.6% hits; note: nearly all actives have a fitted effect of over 60% in size
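Pintool-delivered compounds were incubated with HEK 293 cells (250 cells/well) at 37 degree Celsius for 48 or 72 hr. ATP-dependent luminescence (CellTiter-Glo) then reported remaining viable cells.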
3T3 cytotox: Cytotoxic Profiling in NIH 3T3 Cell Line of Diverse Libraries Using Quantitative High-Throughput Screening; Potency, µM (series often up to 96.7 µM), actives largely listed as inhibitors; NIH 3T3 viability, CellTiter-Glo ATP luminescence, 48-72 h; 94,000 compounds, 4.3% hits; AID 1345082, 2018; note: nearly all actives have a fitted effect of over 55% in size
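ATP-dependent luminescence (CellTiter-Glo) served as the viability signal for NIH 3T3 cells treated with compound for 48 or 72 hr at 37 °C.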
hNpr1 antagonist: Natriuretic polypeptide receptor (hNpr1) antagonism - Primary qHTS; Atrial natriuretic peptide receptor 1 (Homo sapiens), P16066; HEK293 hNpr1 GloSensor cGMP, ANP-stimulated luminescence; Potency, µM (highest dose often 46.3 µM), actives largely listed as inhibitors; 76,000 compounds, 1.6% hits; AID 1347048, 2019; calls by dose curve; note: nearly all actives have a fitted effect of over 60% in size
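HEK293 cells stably expressing human Npr1 and cGMP GloSensor pGS-40F, loaded 2 h with 2% GloSensor reagent, given compound 30 min at room temperature. Luminescence read before and 20 min after 0.1 nM hNppA.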
Large screens that a line does not name were inactive. Compounds with a hit are over-represented: about 10% of the library has one in this group of screens. Unless noted, calls come from the whole dose curve; as a rule, active = well fitted curve in the direction sought with a large enough effect; inconclusive = small, poorly fitted or top-dose-only effect, or another doubt; inactive = no such curve, though single readings can be large; an effect the other way counts as inactive or inconclusive.

COc1ccccc1-n1c(=O)c(C(=O)NC2CCCC2)nc2cccnc21	none (no result: Luciferase inh, hNpr1 antagonist)
Cc1noc(-c2cn(C3CCCN(C(=O)c4ccc(F)cc4)C3)nn2)n1 (stereo not drawn)	none
O=C(c1ccc(C(F)(F)F)cc1)N1CCC2(CN[S+](=O)([O-])c3ccccc3N2)C1 (stereo not drawn)	none
O=C(NCC1CC1)C1(F)CCN(S(=O)(=O)c2cccs2)CC1	none (no result: Luciferase inh, hNpr1 antagonist)
COc1ccc2c3c1CN(Cc1cccc(NC(C)=O)c1)CC3=CC(C)(C)CO2	3T3 cytotox inconclusive (no result: GPT2 inh, Luciferase inh, hNpr1 antagonist)
O=C(c1ccc2c(c1)OCO2)N1CCC2(CC1)N=C(c1ccc(Cl)cc1)NO2	HEK293 tox inconclusive, hNpr1 antagonist inconclusive
Cc1csc(NC(=O)c2nc3c(o2)CCN(CC2CC2)CC3)n1	Luciferase inh 18µM, 3T3 cytotox inconclusive
Cc1[nH]cnc1C1CCN(c2nc3cccc4c3n2CCC4=O)CC1	none (no result: Luciferase inh, HEK293 tox, 3T3 cytotox, hNpr1 antagonist)
CN(Cc1ccc(-c2ccccc2)cc1)Cc1ccsc1	none
COC(=O)CC(C)(O)CC(=O)OCc1ccc(O[C@@H]2O[C@H](CO)[C@@H](O)[C@H](O)[C@H]2O)cc1 (stereo partly drawn)	none (no result: Luciferase inh, HEK293 tox, 3T3 cytotox, hNpr1 antagonist)
CN(Cc1ccc(-c2ccccc2)cc1)C(=O)Cc1cccc(Cl)c1	Luciferase inh inconclusive, HEK293 tox 63µM, 3T3 cytotox inconclusive, hNpr1 antagonist inconclusive
Fc1ccc(-c2cnc([C@@H]3COCCN3Cc3ccccc3F)[nH]2)c(F)c1	HEK293 tox 100µM, 3T3 cytotox inconclusive
COc1cccc(CC(=O)N2CCN(c3cc(-c4ccc(Cl)cc4)[nH]n3)CC2)c1	HEK293 tox inconclusive, 3T3 cytotox inconclusive, hNpr1 antagonist inconclusive
CN1C[C@H](C(=O)N2CCN(c3ccccn3)CC2)C[C@H]1c1cccc(C(F)(F)F)c1	HEK293 tox 89.1µM, 3T3 cytotox inconclusive
CN1CCN(Cc2ccc(Nc3cnc4ccc(-n5ccnc5)nn34)cc2)CC1	Luciferase inh inconclusive, HEK293 tox 50µM, 3T3 cytotox inconclusive
COc1ccc(NC(=O)C2=NO[C@@H]3CN(CCc4ccccc4)C[C@H]23)cn1	HEK293 tox 100µM
O=C(NC1CCCCCC1)c1nc2sccn2c1-c1ccc(C(F)(F)F)cc1	HEK293 tox 40µM, 3T3 cytotox 25µM (no result: Luciferase inh, hNpr1 antagonist)
c1cncc(-c2nc(-c3ccc(OC4CNC4)cc3)no2)c1	HEK293 tox inconclusive, 3T3 cytotox inconclusive
OC[C@@H]1CNC[C@H]1C1CCN(Cc2ccc(OC(F)(F)F)cc2)CC1	HEK293 tox 40µM, 3T3 cytotox inconclusive
O=C1[C@@H]2C[C@@H](CN2C2COC2)Oc2ccccc2N1Cc1ccc(OC(F)(F)F)cc1	GPT2 inh inconclusive, HEK293 tox 100µM, 3T3 cytotox inconclusive
O=C(NCc1ccc2c(c1)OCO2)c1nc2cccnc2n(Cc2ccccc2)c1=O	HEK293 tox 79µM, 3T3 cytotox inconclusive (no result: Luciferase inh, hNpr1 antagonist)
O=C(COc1ccc(Cl)cc1)N1CCN(c2cc(-c3cccs3)[nH]n2)CC1	HEK293 tox inconclusive, 3T3 cytotox 22µM
O=C1NC(=NC2CCCCC2)C2(CCCN(Cc3ccsc3)C2)N1c1cc(F)cc(F)c1 (stereo not drawn)	HEK293 tox inconclusive, 3T3 cytotox inconclusive (no result: Luciferase inh, hNpr1 antagonist)
O=C(c1ccccc1OCC1CCCN(Cc2c[nH]c3ccccc23)C1)N1CCCCC1 (stereo not drawn)	HEK293 tox 50.1µM, 3T3 cytotox inconclusive (no result: Luciferase inh, hNpr1 antagonist)
COCCN1C(=O)c2ccccc2C(C(=O)Nc2nnc(COC)s2)C12CCCCC2 (stereo not drawn)	3T3 cytotox inconclusive
COCCNc1ncccc1-c1noc([C@@H]2CCCN2Cc2cccc(C#N)c2)n1	HEK293 tox 71µM, 3T3 cytotox inconclusive
COCCn1c(=O)c2c(n1Cc1ccccc1)CN(Cc1ccc3c(c1)CCO3)CC2	3T3 cytotox inconclusive
CC(C)CCN1CCOc2cc(C(=O)Nc3ccccc3)ccc2C1	HEK293 tox inconclusive, 3T3 cytotox 11.2µM
COc1ccc(C(=O)N[C@H]2CO[C@H]3[C@@H]2OC[C@@H]3n2cc(CC3CCCCC3)nn2)cc1	HEK293 tox inconclusive, 3T3 cytotox inconclusive
CC(=O)Nc1ccc(NC(=O)CN2C(=O)NC(c3ccc(C)cc3)C3=C2COC3=O)cc1 (stereo not drawn)	GPT2 inh inconclusive, Luciferase inh inconclusive
O=c1n(-c2ccc(F)cc2F)nc2n1CCN(Cc1ccccc1)C2	Luciferase inh inconclusive, HEK293 tox 3.2µM, 3T3 cytotox 6.3µM
CC[C@H]1CN(S(=O)(=O)c2c(C)noc2C)CC[C@H]1CC(=O)NCc1cccc2ccccc12	HEK293 tox 22µM, 3T3 cytotox inconclusive
Cc1noc(C)c1-c1cc2c(c(-c3cccnc3)c1)C(=O)N(C)C2	3T3 cytotox inconclusive
COc1ccccc1Cn1c(=O)c(C(=O)N2CCN(C(=O)c3ccccc3C)CC2)nc2cccnc21	none (no result: Luciferase inh, hNpr1 antagonist)
CCC(C)NC(=O)C1CCCN1C(=O)c1cccc(-c2ccccn2)c1 (stereo not drawn)	none (no result: GPT2 inh, Luciferase inh, hNpr1 antagonist)
CCOC(=O)C1c2c(OC)ccc3c2C(=CC(C)(C)CO3)CN1Cc1ccccc1 (stereo not drawn)	HEK293 tox 45µM, 3T3 cytotox inconclusive (no result: GPT2 inh, Luciferase inh, hNpr1 antagonist)
COCCNc1ncc(-c2ccc(SC)cc2)c2c1OCC2	Luciferase inh inconclusive, HEK293 tox inconclusive, 3T3 cytotox inconclusive
COc1ccc(NC(=O)N2CCc3c(C(=O)Nc4ccccc4)cccc32)cc1	Luciferase inh inconclusive, HEK293 tox inconclusive, 3T3 cytotox inconclusive, hNpr1 antagonist 4.47µM
Cc1ccc(Nc2ccnc(N3CCCC(C(=O)NCC(F)F)C3)n2)cc1 (stereo not drawn)	HEK293 tox 44.7µM, 3T3 cytotox 39.8µM (no result: Luciferase inh, hNpr1 antagonist)
COc1ccccc1Nc1ncc2c(n1)CN([S+](=O)([O-])c1ccccc1)CCN2	HEK293 tox 100µM, 3T3 cytotox inconclusive
Cc1ccccc1CN1Cc2nc(-c3cncnc3)ccc2OCC1=O	HEK293 tox inconclusive, 3T3 cytotox 100µM
Cc1nc([C@@H]2CN(C3CCN(CCc4ccccc4)CC3)C[C@H]2C(N)=O)n[nH]1	none
O=C(NCc1cccs1)C1CCN(c2nccc(Nc3ccccc3Cl)n2)CC1	HEK293 tox 45µM, 3T3 cytotox inconclusive (no result: Luciferase inh, hNpr1 antagonist)
Cc1ccccc1NC(=O)c1ccc2c(c1)OCCN(CCC(F)(F)F)C2	HEK293 tox inconclusive, 3T3 cytotox inconclusive
